High-throughput results deposited in PubChem BioAssay by National Center for Advancing Translational Sciences (NCATS).
A selection: hits, their analogues and other compounds. The true share with any hit is near 10%.
L3MBTL1 inh: inhibitors of human L3MBTL1; Q9Y468; AlphaScreen L3MBTL1–H3K9me1 peptide binding; Potency, µM (series often up to 57.1 µM), for inactives: top-dose activity, negative = inhibition, actives largely listed as inhibitors; 0.66% of 230,000 active; AID 485360; further: potency means the concentration at half of the fitted maximal effect; on the % scale 0 is the no-effect control and ±100 the full control effect; nearly all actives have a fitted effect of over 60% in size
Target sequence (Q9Y468 whole entry, looked up): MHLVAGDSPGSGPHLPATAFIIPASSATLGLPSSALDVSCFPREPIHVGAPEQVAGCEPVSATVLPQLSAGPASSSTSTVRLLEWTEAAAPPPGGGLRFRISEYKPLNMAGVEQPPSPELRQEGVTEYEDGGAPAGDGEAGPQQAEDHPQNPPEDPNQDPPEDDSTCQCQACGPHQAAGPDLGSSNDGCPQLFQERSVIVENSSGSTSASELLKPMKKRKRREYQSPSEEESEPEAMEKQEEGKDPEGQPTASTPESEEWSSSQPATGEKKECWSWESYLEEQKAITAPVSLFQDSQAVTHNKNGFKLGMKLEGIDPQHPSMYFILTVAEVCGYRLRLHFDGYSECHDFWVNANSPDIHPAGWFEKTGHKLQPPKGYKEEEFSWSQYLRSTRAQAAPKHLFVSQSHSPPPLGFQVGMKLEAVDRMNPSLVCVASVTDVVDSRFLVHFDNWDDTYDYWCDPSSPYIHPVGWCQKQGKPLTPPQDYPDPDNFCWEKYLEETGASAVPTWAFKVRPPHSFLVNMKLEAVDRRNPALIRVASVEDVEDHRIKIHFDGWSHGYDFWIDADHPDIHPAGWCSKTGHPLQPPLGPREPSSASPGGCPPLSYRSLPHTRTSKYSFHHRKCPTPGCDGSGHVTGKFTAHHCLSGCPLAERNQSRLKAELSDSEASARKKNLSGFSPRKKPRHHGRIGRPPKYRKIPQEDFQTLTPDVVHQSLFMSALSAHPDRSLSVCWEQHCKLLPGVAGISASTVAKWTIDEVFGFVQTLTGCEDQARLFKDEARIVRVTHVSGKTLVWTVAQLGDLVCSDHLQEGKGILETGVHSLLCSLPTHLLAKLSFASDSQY
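First, the protein-peptide complex forms for 30 min at room temperature (L3MBTL1 50 nM, biotinylated H3K9me1 peptide 75 nM). Next, compounds are pin-transferred and incubated 30 min. Finally, AlphaScreen beads are added and read after 30 min.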
HP1b chromo inh: inhibitors of HP1-beta chromodomain binding to methylated histone tails; P83916; AlphaScreen HP1-beta / biotin-H3K9me3 peptide binding; Potency, µM (titrated, usually from 114 µM), without a hit: top-dose activity change, negative = inhibition, usual class: inhibitors; 0.56% of 390,000 active; further: potency means the concentration at half of the fitted maximal effect; nearly all actives have a fitted effect of over 70% in size
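HP1-beta protein (50 nM final) preincubated 30 min at room temperature with biotinylated H3(1-18)K9me3 peptide (50 nM) in PBS pH 7.4, 0.01% Tween-20, then compound added for 30 min. AlphaScreen streptavidin donor/nickel chelate acceptor beads (10 ug/mL final), 30 min dark, luminescence read.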
GLS inhibitor: blocks human kidney-isoform glutaminase activity; O94925; GLS enzymatic activity, qHTS titration; Potency, µM (series often up to 45.5 µM), without a hit: top-dose activity change, negative = inhibition, usual class: inhibitors; 0.21% of 410,000 active; further: potency means the concentration at half of the fitted maximal effect; on the % scale 0 is the no-effect control and ±100 the full control effect
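Coupled fluorescence readout: glutamate oxidase/HRP/Amplex Red detect glutamate formed by hKGA from L-glutamine (1 mM solution added). Buffer 45 mM KH2PO4 pH 8.2, 0.02% Tween-20; reads at t0 and 30 min RT.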
BAZ2B block: inhibitors of human BAZ2B bromodomain; Q9UIF8; AlphaScreen BAZ2B-H3K14Ac peptide displacement; Potency, µM (titrated, usually from 114 µM), for inactives: at the top dose activity change, negative = inhibition, hits mostly inhibitors; 4.4% of 360,000 active; AID 504333; further: potency means the concentration at half of the fitted maximal effect; on the % scale 0 is the no-effect control and ±100 the full control effect; nearly all actives have a fitted effect of over 60% in size
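AlphaScreen luminescence quantifies BAZ2B engagement of H3K14Ac peptide; the protein and biotinylated peptide are both at 50 nM final, buffer PBS pH 7.4 with 0.01% Tween-20, all steps at room temperature.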
G9a inh-1: G9a (human) methyltransferase inhibition; G9a H3K9 monomethylation, AlphaScreen, 2 h; AID 504332; Potency, µM (highest dose often 102 µM), without a hit: top-dose activity, negative = inhibition, actives largely listed as inhibitors; 8.8% of 350,000 active; Q96KQ7; further: potency means the concentration at half of the fitted maximal effect; on the % scale 0 is the no-effect control and ±100 the full control effect; nearly all actives have a fitted effect of over 75% in size
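Chemiluminescent proximity detection of H3K9 monomethylation, read after 10 min bead incubation in the dark. Reaction: 20 nM G9a, 500 nM biotin-H3K9 peptide, 20 uM SAM cofactor, 2 h, room temperature, following 15 min enzyme-compound preincubation.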
JMJD2A Tudor inh: JMJD2A Tudor domain (human) inhibition | O75164 | 4.4% of 390,000 active | AlphaScreen JMJD2A-Tudor / H3K4me3 peptide binding | Potency, µM (top dose mostly 114 µM), inactives show at the highest dose activity change, negative = inhibition, actives largely listed as inhibitors; further: potency means the concentration at half of the fitted maximal effect; on the % scale 0 is the no-effect control and ±100 the full control effect; nearly all actives have a fitted effect of over 50% in size
JMJD2E confirm: confirmation of inhibitors of human JMJD2E demethylase. Recombinant JMJD2E, FDH-coupled NADH fluorescence (FDH is formaldehyde dehydrogenase). shares compounds with JMJD2A Tudor inh. AID 2677. 93% of 140 active. Potency, µM (titrated, usually from 56.8 µM), for inactives: at the highest dose activity change, negative = inhibition, actives largely listed as inhibitors
FDH inh: counter-screen for JMJD2E inhibitors: Pseudomonas putida formaldehyde dehydrogenase | shares compounds with JMJD2A Tudor inh | FDH enzyme assay, NADH fluorescence kinetic | Potency, µM (doses to about 56.7 µM), for the others: at the highest dose activity, negative = inhibition, hits mostly inhibitors | 10% of 140 active
G9a inh-2: confirmation of human histone methyltransferase G9a inhibitors | shares compounds with JMJD2A Tudor inh | G9a H3K9 monomethylation, AlphaScreen, 2 h | Potency, µM, hits mostly inhibitors | 89% of 370 active | AID 588344; further: potency means the concentration at half of the fitted maximal effect; nearly all actives have a fitted effect of over 65% in size
Active calls of the source: *; ? = inconclusive; / = no result shown; [ ] = dose if it differs, or a comment. The call rests on the fitted dose curve; in most records, active means well fitted curve in the direction sought with a large enough effect; inconclusive means small, poorly fitted or top-dose-only effect, or another doubt; inactive means no such curve, though single readings can be large; an effect the other way counts as inactive or inconclusive.

SMILES	L3MBTL1 inh	HP1b chromo inh	GLS inhibitor	BAZ2B block	G9a inh-1	JMJD2A Tudor inh	G9a inh-2	others
O=C(c1ccccc1-n1cccn1)N1CCc2c([nH]c3ccccc23)C1c1ccccn1 (configuration not stated)	-15%	-23%	11%	?	?	?	/
Cn1c(SCC(=O)Nc2ccc3c(c2)oc2ccccc23)nnc1-c1ccccc1	/	-2%	-8%	1%	2µM*	?	7.1*
O=C(CN1CCN(c2ccc(O)cc2)CC1)Nc1ccccc1C(=O)NCCc1ccccc1	-16%	?	36%	-7%	?	?	1.3*
CC(C)Cc1nc2ccccc2[nH]1	7%	26%	-5%	-2%	?	12%	/
Oc1ccccc1C=NC1=NN(c2cccc(C(F)(F)F)c2)CC1	?	-5%	33%	?	1µM*	?	0.8*
OC1CCN(Cc2nc(Cc3ccccc3Cl)no2)CC1	9%	33%	6%	-1%	13%	-12%	/
CC(C(=O)NC(=O)NC1CCCCC1)N1CCN(c2ccc(O)cc2)CC1 (configuration not stated)	-4%	79µM*	-1%	?	1.3µM*	22µM*	0.56*
CCc1ccc2oc(-c3cc(N)ccc3O)nc2c1	-5%	4%	35%	-5%	?	-35%	?
Cn1c(SCC(=O)NC(C)(C)C)nnc1-c1cccc(NC(=O)c2ccccc2F)c1	/	16%	-6%	7%	?	?	1.4*
CCOC(=O)c1c(C)c(-c2ccccc2)n(CC(=O)Nc2ccc(OCC)cc2)c1C	/	17%	3%	5%	-2%[59 µM]	-7%	/
CCc1ccc(C2CC(=O)c3c([nH]c(C(=O)OCCOc4ccccc4)c3C)C2)cc1 (configuration not stated)	/	31%	-6%	-3%	-3%[59 µM]	-10%	/
CCc1ccccc1NC(=O)CN(C)Cc1c(O)ccc2ccccc12	/	?	-16%	?	1.8µM*	56µM*	0.4*
COc1ccc2c(c1)c1c(c(=O)n(-c3ccccc3C)c(=O)n1CC(=O)NCc1ccc(C)cc1)n2C	/	33%	1%	-15%	-17%[59 µM]	-11%	/
CCOc1ccc(C(=O)c2cnc3ccccc3c2N2CCN(CC)CC2)cc1	/	38%	3%	-26%	?	-32%	?
O=C(CSc1cn(CCNC(=O)c2ccccc2F)c2ccccc12)Nc1ccc(F)cc1	/	42%	8%	-14%	7%[59 µM]	4%	/
O=C(CSc1nnc2c(n1)[nH]c1ccccc12)Nc1ccc2c(c1)OCO2	/	-1%	0%	-33%	1.8µM*	-19%	1.6*
CC1CCc2onc(C(=O)N3CCN(c4cccc(C(F)(F)F)c4)CC3)c2C1 (configuration not stated)	/	58%	-15%	24%[57.1 µM]	17%[59 µM]	32%	/
N#C[C@H]1C[C@H]2C[C@@H]2N1C(=O)[C@@H](N)C12CC3CC(CC(O)(C3)C1)C2	/	/	-8%	/	/	/	/
CCc1ccccc1NC(=O)c1nnn(-c2ccc(F)cc2)c1C	/	76%	-6%	50%	11%[59 µM]	20%	/
O=C(CN1CCN(c2ccc(F)cc2)CC1)N1CCC(Cc2ccccc2)CC1	/	?	55%	35µM*	?	11µM*	16*
Oc1ccc2ccccc2c1CNc1cnc2ccccc2c1	/	-12%	/	?	1.4µM*	?	0.5*
CCCN1CNc2c(c(=O)[nH]c(=S)n2CCc2ccc(C)c(C)c2)C1	/	22%	/	/	/	-16%	/
COc1ccc(N2CCC(CNC(=O)Nc3ccc(OC)cc3OC)C2)cc1 (configuration not stated)	?	-78%	59%	40µM*	?	45µM*	2.5*
COC(=O)c1ccccc1S(=O)(=O)Nc1cc(=O)c2ccccc2[nH]1	/	/	/	/	/	-30%	/
Cc1ccc(NC(=O)CSc2nnc3c(n2)[nH]c2ccccc23)cc1	/	19%	-5%	-1%	20%	-8%	/
SMILES	L3MBTL1 inh	HP1b chromo inh	GLS inhibitor	BAZ2B block	G9a inh-1	JMJD2A Tudor inh	G9a inh-2	others
COc1ccc2nc(NC(=O)CSc3nc(C)cc(=O)[nH]3)sc2c1	/	11%	10%	-20%	2.8µM*	13%[57.1 µM]	25*
CCn1c(SCC(=O)Nc2sc3c(c2C#N)CCCC3)nnc1-c1ccco1	/	60%	3%	5%	?	-12%	28*
CCc1cccc(C)c1NC(=O)c1cccc(N(C)C)c1	-5%	9%	37%	89µM*	?	-15%	8.9*
CC(C)Oc1ccc(CNC(=O)c2ccc(CS(=O)c3cccc(Cl)c3)o2)cc1 (configuration not stated)	/	23%	6%	-12%	-24%[59 µM]	-10%	/
COc1ccc(OC)c(Nc2nc(=O)c3cccnc3s2)c1	-24%	?	?	56µM*	0.56µM*	18µM*	0.45*
COCCOc1ccc(C(F)(F)F)cc1NC(=O)c1ccc(C(F)(F)F)cc1	10%	35%	5%	5%	21%	-7%	/
COc1ccc(-c2nnc(SCC(=O)NC(=O)Cc3ccccc3)n2C)cc1	0%	35%	-11%	6%	?	5%	?
CN(C)c1ccc(NC(=O)CCSc2nc(-c3ccco3)cc(C(F)(F)F)n2)cc1	/	-3%	7%	?	0.71µM*	?	1.3*
c1coc(-c2nc3n(n2)C2(CCCCC2)[C@@H]2CCCC[C@@H]2N3)c1	/	30%	-2%	?	-16%[59 µM]	-20%	/
COc1cc(C2Nn3c(nnc3-c3ccccc3OC)S2)ccc1O (configuration not stated)	2%	?	64%	-12%	0.63µM*	2.2µM*	0.25*
CCc1ccc(NC(=O)Cn2ccn(-c3ccc(C)c(C)c3)c(=O)c2=O)cc1	/	50%	-1%	-24%	-25%[59 µM]	12%	/
COC(=O)c1ccccc1NC(=O)Cn1c(SC)c(F)cnc1=O	/	38%	4%	-1%	0.56µM*	-4%	8.9*
